Screening results: PubChem BioAssay, National Center for Advancing Translational Sciences (NCATS)
TDP-43 yeast inh = inhibitors of TDP-43 toxicity in yeast; AID 652104; Potency, µM (top dose mostly 46.1 µM), for the others: at the highest dose growth rescue (activation), usual class: activators; 410,000 tested, 1.8% active; TDP-43 expressing yeast growth rescue, BacTiter-Glo, 24 h; also: potency is read from the fitted curve at half-maximal effect; % of control where 0% means no effect; nearly all actives have a fitted effect of over 50% in size
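Cell-based yeast growth screen: TDP-43 expression induced in galactose, inoculum OD600=0.02 after raffinose pregrowth to mid-log. Read-out BacTiter-Glo luminescence at 24 hr, 30 deg C; inhibition of toxicity seen as signal increase.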
Abeta yeast res = restores growth of yeast expressing A-beta42 peptide; yeast expressing A-beta42, growth rescue, OD600, 48 h; response scale: 0% DMSO, 100% iron-clioquinol control; Potency, µM (series often up to 46.1 µM), usual class: activators; 410,000 tested, 0.063% active; AID 1347071; also: potency is read from the fitted curve at half-maximal effect; nearly all actives have a fitted effect of over 55% in size
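Yeast growth medium received pinned compounds, then yeast cells expressing toxic A-beta were added; plates incubated at 30 C for 48 hr. Growth read as absorbance at 600 nm, normalized to DMSO and equimolar FeCl3 plus clioquinol controls.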
IDH1 R132H inh = human IDH1 R132H inhibition | O75874 | IDH1-R132H enzyme, NADPH consumption, diaphorase/resazurin fluorescence | Potency, µM (titrated, usually from 76.6 µM), inactives show at the top dose activity change, negative = inhibition, most hits filed as inhibitors | 390,000 tested, 0.093% active; also: potency is read from the fitted curve at half-maximal effect; % is scaled to controls: 0 for no effect and ±100 for the full control effect; nearly all actives have a fitted effect of over 65% in size
Target sequence (O75874 whole entry R132H, stated change not applied): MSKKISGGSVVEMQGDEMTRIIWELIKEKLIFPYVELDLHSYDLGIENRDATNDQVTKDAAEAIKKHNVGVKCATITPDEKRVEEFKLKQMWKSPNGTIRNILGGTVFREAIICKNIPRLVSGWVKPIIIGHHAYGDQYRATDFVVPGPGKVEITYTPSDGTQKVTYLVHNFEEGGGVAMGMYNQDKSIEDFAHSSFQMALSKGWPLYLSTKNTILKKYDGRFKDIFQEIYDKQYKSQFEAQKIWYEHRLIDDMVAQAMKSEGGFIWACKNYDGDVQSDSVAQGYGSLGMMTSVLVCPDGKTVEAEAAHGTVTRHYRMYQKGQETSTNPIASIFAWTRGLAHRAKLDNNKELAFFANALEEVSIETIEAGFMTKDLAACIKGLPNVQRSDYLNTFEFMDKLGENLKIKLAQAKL
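IDH1-R132H (0.5 ug/mL dispensed) in pH 7.5 Tris buffer was preincubated 30 min with compound, then given a substrate mix of 0.016 mM NADPH and 2 mM alpha-KG for 80 min at room temperature; remaining NADPH was read by diaphorase/resazurin fluorescence.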
aSyn yeast inh = alpha-synuclein toxicity inhibition in yeast; 370,000 tested, 0.14% active; AID 652106; Potency, µM (doses to about 46.1 µM), for inactives: at the top dose growth rescue (activation), usual class: activators; Yeast expressing alpha-synuclein, growth rescue, BacTiter-Glo, 24 h; also: potency is read from the fitted curve at half-maximal effect; % of control where 0% means no effect; nearly all actives have a fitted effect of over 65% in size
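Screening used galactose-induced yeast with toxic alpha-synuclein levels, exposed to compound for 24 hr at 30 deg C. Cell growth, read with BacTiter-Glo luminescence, gave the measured signal.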
FUS suppressor = rescues growth of FUS-expressing yeast; 390,000 tested, 0.24% active; Potency, µM (series often up to 76.6 µM), most hits filed as activators; S. cerevisiae FUS-expressing, growth rescue, OD600, 24 h; AID 1347120;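 also: potency is read from the fitted curve at half-maximal effect; plate controls were DMSO vehicle for no effect and reference control for full effect; nearly all actives have a fitted effect of over 55% in size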
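S. cerevisiae expressing FUS from galactose induction served as the toxicity model. Growth after 24hr at 30C, read as absorbance at 600 nm, indicates suppression of toxicity; compounds dosed at several concentrations.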
LDHA inh = blocks human lactate dehydrogenase A | purified LDHA, NADH/diaphorase-resazurin fluorescence; active compounds read low | AID 1347041 | 480,000 tested, 0.15% active | activity change, % (values are at about 110 or 230 µM) | P00338; in the data active = activity change below about -30%; inconclusive = mostly about -25% to -30%;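 also: plate controls were DMSO wells for no effect and wells without enzyme for full effect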
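Enzyme activity of human lactate dehydrogenase 5 (2 nM; 0.06 mM NADH, 0.2 mM pyruvate, 5 min, RT) is measured via a resazurin/diaphorase fluorescence readout of residual NADH.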
* = called active by the depositor; i = inactive; ? = inconclusive; . = no result given; [ ] = remark or other dose. Compounds with a hit are over-represented: about 2% of the library has one in this group of screens. Unless noted, calls follow the shape of the dose curve; as a rule, active = well fitted curve in the direction sought with a large enough effect; inconclusive = small, poorly fitted or top-dose-only effect, or another doubt; inactive = no such curve, though single readings can be large; an effect the other way counts as inactive or inconclusive.

SMILES	TDP-43 yeast inh	Abeta yeast res	IDH1 R132H inh	aSyn yeast inh	FUS suppressor	LDHA inh
CCCCc1cc(=O)oc2c(C)c(OCC(=O)N3CCC(C(=O)O)(c4ccccc4)CC3)ccc12	12%	i	-6%	-10%	28µM*	-4
Cc1ccc(S(=O)(=O)c2cn(CC(=O)Nc3ccc(F)c(Cl)c3)c3nc(C)ccc3c2=O)cc1	.	.	.	.	.	8
COc1ccccc1NC1=C(Cl)C(=O)N(c2ccccc2)C1=O	6.3µM*	i	3%	-16%	.	0
CCO[C@H]1OC(C(=O)Nc2ccccc2)=C[C@@H](c2ccc(C(F)(F)F)cc2)[C@@H]1CCCO	35µM*	i	-6%	?	i	9
CC12CN3CC(C)(CN(C1)C3c1ccc(OCc3ccccc3)cc1)C2=O (stereo not given)	20µM*	i	-6%	.	i	-4
COc1ccc(CN2C(=O)c3cccnc3C2=O)cc1S(=O)(=O)N1CC(C)CC(C)C1 (stereo not given)	16%	i	0%	-15%	i	-2
Cc1nc(C)c(-c2csc(Nc3ccc(Cl)cn3)n2)s1	13µM*	i	-2%	-27%	i	-3
CS(=O)(=O)c1ccccc1C(=O)Nc1ccccc1Cc1ccccc1	0%	i	-4%	-3%	i	-6
CC1CC(C)CN(C(=O)c2ccc(-c3ccc([N+](=O)[O-])cc3)o2)C1 (stereo not given)	14µM*	i	-2%	-15%	i	1
C=CCn1c(C)cc(C(=O)CSc2nnc(Cc3ccccc3)o2)c1C	2.5µM*	?	14%	2%	i	-1
CNC(=O)NC(=O)CCN(C)Cc1ccc(C(C)C)cc1	.	.	.	.	.	1
O=S(=O)(c1ccc(F)cc1)c1snnc1-c1ccccc1	14µM*	i	-7%	-6%	i	-3
COc1ccc(OC)c2c1cc(C(=O)NCCC(=O)Nc1ccc3c(c1)OCCO3)n2C	.	.	.	.	.	-5
Cc1ccc(C2CC(c3ccc(Cl)cc3)=NNC2=O)cc1 (stereo not given)	22µM*	i[9.22 µM]	3%	10%	i	-5
CCOC(=O)c1c(C)[nH]c(O)c1C=Nc1ccc(C(F)(F)F)cc1	3.2µM*	i	0%	-6%	i	5
O=C1CC(=O)N(Cc2ccco2)C(=S)N1	5%	i	-4%	12%	?	-36*
O=c1c2c3c(sc2ncn1-n1cccc1)CCCCC3	13µM*	i	8%	7%	i	4
O=C1c2ccsc2SCCN1Cc1ccc(Cl)cc1	22µM*	i	5%	17%	i	-1
COc1cccc(C(O)c2nc(-c3cc(F)cc(F)c3)cs2)c1 (stereo not given)	16µM*	?	.	?	i	-1
CCOc1ccc(C(=O)NCCc2sc(-c3ccc(OC)cc3)nc2C)cc1	.	.	.	.	.	4
Cc1ccc(C(=O)c2cn(Cc3ccccc3C)c3nc(C)ccc3c2=O)cc1	?	i	?	.	25µM*	-4
Cc1cccc(-c2cc(NC(=O)c3ccccc3C)n(-c3ccccc3)n2)c1	20µM*	i	-7%	.	i	-2
CCc1ccc(CNC(=O)CN2CCSc3ccccc32)cc1	25µM*	?	1%	11%	i	0
Clc1ccc2c(N/N=C/c3cccs3)ccnc2c1	.	.	.	.	.	5
O=C(CSc1nccc(-c2cccs2)n1)Nc1ccc(F)c(Cl)c1	?	?	-2%	7%	i	-5
SMILES	TDP-43 yeast inh	Abeta yeast res	IDH1 R132H inh	aSyn yeast inh	FUS suppressor	LDHA inh
O=C(/C=C/c1ccco1)NC(=S)Nc1ccccc1N1CCCC1	22µM*	?	-10%	0%	?	5
Cc1cccc(-c2nc3n(CC(=O)N4CCCCCC4)c(C)cc(=O)n3n2)c1	.	.	.	.	.	-31*
O=[N+]([O-])c1cccc2ccc(/C=C/c3ccccc3)nc12	.	.	.	.	.	-2
COc1ccc(C2=CC(c3ccc(OC)c(OC)c3)n3nnnc3N2)cc1 (stereo not given)	.	.	.	.	.	6
O=C(/C=C/c1cccc([N+](=O)[O-])c1)N1CCN(c2ccccc2F)CC1	?	i	4%	1%	.	-7
Cc1sc2ncnc(N3CCN(S(=O)(=O)c4ccccc4)CC3)c2c1C	18µM*	i	6%	-3%	.	1
COc1ccccc1NS(=O)(=O)c1ccc(-c2coc(C)n2)cc1	.	.	.	.	.	2
O=[N+]([O-])c1ccc(N2CCc3ccccc3C2)nc1	13µM*	i	5%	-4%	i	1
COc1ccc(C(C(=O)NC2CCCC2)n2c(Cc3cc(F)cc(F)c3)nc3ccccc32)cc1 (stereo not given)	?	i	.	2%	i	-3
O=C(CCc1c[nH]c2ccccc12)N(CC(F)(F)F)C1CC1	.	.	.	.	.	1
COc1ccc(Cl)cc1NC(=O)CCc1ccccc1	8.9µM*	i	25%	1%	i	-2
CCOCCCNC(=O)c1cc(SC)ccc1C	.	.	.	.	.	-4
O=C(c1ccco1)N1CCN(c2ncnc3scc(-c4ccc(F)cc4)c23)CC1	18µM*	i	-3%	12%	i	-2
COc1cccc(CNC(=O)c2cccc(Br)c2)c1	22µM*	i	6%	-20%	i	-5
CCC1CCc2sc(C(=O)N(C)CC(=O)Nc3cccc(OC)c3)cc2C1 (stereo not given)	8%	i	5%	0%	.	3
CCNC(=S)N/N=C(/C)c1ccccc1Br	.	.	.	.	.	-10
O=C(O)/C(=C\c1ccc(Br)cc1)Sc1nc2ccccc2s1	.	.	.	.	.	-3
CCc1c(C)c2ccc3c(c2oc1=O)CN(Cc1ccccc1)CO3	-7%	i	-1%	4.5µM*	i	-1
COc1ccccc1/C=C/C=C1\Oc2cc(OC(=O)C(C)(C)C)ccc2C1=O	.	.	.	.	.	8
COC(=O)C1CCN(C(=O)c2cc(-c3ccccc3)nc3ccccc23)CC1	.	.	.	.	.	8
C=C(CS(=O)(=O)c1ccc(C)cc1)S(=O)(=O)c1ccc(C)cc1	.	.	.	.	.	-12
O=C(CSCc1ccc(F)cc1)Nc1ccc(N2CCOCC2)cc1N1CCOCC1	?	i	5%	1%	i	4
CC(C)Nc1nc(-c2ccc3c(c2)CCC(=O)N3)cs1	.	.	.	.	.	-5
